The nature of the test: Secondary Assay for General miRNAs Modulators and/or Inhibitors/Activators of miR-21: miR-30 Firefly Luciferase Assay for second round cherrypicks. Particulars: HeLa miR-30 FLuc reporter, luminescence, 48 h. From the text: MLPCN Grant: 1 R21 NS059478-01 Assay Provider: Qihong Huang, The Wistar Institute NCGC Assay Overview: MicroRNAs (miRNAs) are endogenously encoded small (~20-25 nucleotides), nonprotein-coding RNAs that are involved in post-transcriptional repression of target messenger RNAs (mRNAs) (Le and Hannon, 2004). Estimated to be involved in the regulation of 30% of all protein-coding mRNAs (Filipowicz et al., 2008), miRNAs play a significant role in many biological processes including cellular differentiation and tissue development (Ghildiyal and Zamore, 2009). […] Compounds active in the miR-21 FLuc assay were clustered using Leadscope and active chemical series were prioritized based on chemical properties, potential for medicinal chemistry optimization, and SAR. Within each chemical series, representative compounds were re-acquired to test for activity in a secondary assay based on the quality of their CRC, efficacy, and potency. […]
NCGC Assay Protocol Summary: Reagents: HeLa cells stably expressing firefly luciferase (FLuc) under the control of a CMV promoter (upstream) and a miR-30 binding sequence directly downstream of the gene. […] After a 15 minute incubation to allow for cell lysis, luciferase activity was measured using a ViewLux CCD imager (PerkinElmer), with an average exposure time of 2-12 seconds. […]

Records with an inconclusive call do not appear. Calls of active or inactive are those of the source. Calls come from the whole dose curve; as a rule, active = well fitted inhibition curve with a large enough effect; inconclusive = small, poorly fitted or top-dose-only effect; inactive = flat fitted curve, though single readings scatter.

With `O=c1c2ccccc2nc(Cc2ccccc2)n1-c1ccccc1`, the Potency is 20 µM (active).
